Assay outcomes (PubChem)
NadD block: blocks S. aureus nicotinate mononucleotide adenylyltransferase; purified NadD enzyme, colorimetric absorbance read-out; 360,000 compounds, 0.78% hits; AID 602399; inhibition, % at 20 µM; in the data active = inhibition above about 26%
SUMO Mot1 rescue: SUMOylation pathway inhibition by Mot1-301 growth rescue | S. cerevisiae Mot1-301 growth rescue, ATP luminescence, 38.5C; percent above DMSO median, 100 means doubled | AID 2716 | growth rescue, % at 18.8 µM | 320,000 compounds, 1% hits;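 active = every valid replicate shows activation above 250% relative to neutral control wells; inactive = the rest, any valid replicate at or below 250%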;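 note: OY570 slx delta 5 strain wells were the positive control but not used for scaling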
Calb FLC: C. albicans growth modulation with fluconazole; C. albicans CaCi-2 (fluconazole-resistant clinical isolate) + fluconazole, Alamar Blue growth, 48 h; growth inhibition, % (concentration not given with the values); 300,000 compounds, 0.57% hits;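 active = growth inhibition above about 58% in most replicates, limit read from the data, passing the limit was not always enough; inconclusive = exactly half the replicates above a set limit; inactive = most replicates below a set limit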;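 note: all wells also contain fluconazole at 8 µg/ml as a sub-toxic cotreatment; 0% = median of DMSO wells and 100% = median of geldanamycin control wells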
ATG4B inh: blocks human ATG4B protease cleavage of LC3 substrate | Q9Y4P1 | ATG4B cleavage of LC3-PLA2, NBD-HPC fluorescence, 1 h | inhibition, % at 8.33 µM | 340,000 compounds, 0.51% hits | AID 504462; in the data active = inhibition above about 40%
Target sequence (Q9Y4P1 whole entry, looked up): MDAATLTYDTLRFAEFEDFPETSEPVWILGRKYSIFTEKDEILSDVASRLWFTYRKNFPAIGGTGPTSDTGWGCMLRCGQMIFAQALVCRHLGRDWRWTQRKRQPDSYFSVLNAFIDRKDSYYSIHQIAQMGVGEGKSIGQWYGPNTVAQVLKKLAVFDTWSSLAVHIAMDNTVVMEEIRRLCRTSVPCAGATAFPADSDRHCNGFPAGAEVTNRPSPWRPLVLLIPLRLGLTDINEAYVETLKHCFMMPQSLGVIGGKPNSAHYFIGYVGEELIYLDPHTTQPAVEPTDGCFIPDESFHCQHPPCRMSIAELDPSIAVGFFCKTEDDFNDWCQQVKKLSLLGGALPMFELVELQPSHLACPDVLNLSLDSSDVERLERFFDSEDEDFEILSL
FAS TE block: FAS thioesterase (human) inhibition; recombinant FAS-TE, OMFH fluorogenic substrate, fluorescence endpoint; P49327; inhibition, % at 15 µM; 360,000 compounds, 0.67% hits;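 active = compounds whose normalised, plate-corrected inhibition of enzyme fluorescence in the single-dose primary screen is 50% or more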;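 note: 0% = DMSO with enzyme and 100% = substrate without enzyme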
Yeast Mot1 SUMO: yeast SUMO pathway inhibition in dose response | shares compounds with SUMO Mot1 rescue | S. cerevisiae Mot1-301 galactose growth, ATP luminescence, 24 h; -100 = growth of slx-deleted rescue strain | growth activity, percent, % at 42 µM | 2,300 tested, under 10 active | AID 493004;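 active = Signal drops as the depositor expects, and the fitted half-maximal dose is no more than ten times the top valid tested dose; inconclusive = Poor fit, or a flat curve whose signal drops by 30% to 70%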;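 note: more negative values mean stronger growth rescue toward the control strain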
Active calls of the source: *; u = inconclusive; x = not tested or not shown; + = active, no number. The list is not random: actives were taken first. Their share in the collection is about 3.1%.

SMILES	NadD block	SUMO Mot1 rescue	Calb FLC	ATG4B inh	FAS TE block	Yeast Mot1 SUMO
O=C1C2CCN(CC2)C1Cc1ccc(OCCOc2ccccc2)cc1 (configuration not stated)	-6.7	10.0	108.5*	3.1	-5.5	x
Cc1ccc(C[n+]2c(-c3ccc(C)cc3)cc(-c3ccc(C)cc3)cc2-c2ccc(C)cc2)cc1	8.8	280.2*	2.6	-6.4	-10.3	x
Cc1cccc(N=Nc2ccc(N(C)C)cc2)c1	5.7	735.6*	-21.3	10.7	20.1	0.5
Cc1cc(Oc2cc(NN3CCCCC3)c([N+](=O)[O-])cc2[N+](=O)[O-])ccc1[N+](=O)[O-]	11.5	751.8*	11.6	1.0	32.8	0.4
S=P1(Oc2ccccc2)Nc2ccccc2N1	-4.4	x	x	6.7	-1.8	x
C=C1C2C[C@@]3([C@@H]1O)[C@@H](C[C@@H]2O)[C@@]12C4[C@@H]3C[C@@H]1[C@@](C)(CC[C@@H]2O)CN4CC	-3.7	405.1*	x	3.8	-7.0	0.5
Cc1cccc(N/N=C/c2c(O)[nH]c(=S)[nH]c2=O)c1	3.4	376.3*	-4.3	-13.2	-5.7	0.1
CCOP(=O)(OCC)C(NC(=O)c1cccc([N+](=O)[O-])c1)C(Cl)(Cl)Cl (configuration not stated)	-3.1	710.2*	3.4	-6.9	2.8	0.4
C[C@]1(O)CCC2C3CC[C@H]4C[C@@H](OC(=O)CNC(=O)CN)CC[C@]4(C)C3CC[C@@]21C (some centres not stated)	-1.9	11.3	x	5.7	-11.4	x
OC[C@@H](O)CCl	x	360.1*	-21.7	x	x	0.3
COC(=O)C1=C(c2ccc(Cl)c(C(F)(F)F)c2)C[C@@H]2CC[C@H]1N2C(=O)NCc1ccco1	-9.5	16.6	x	-6.9	15.3	x
O=C(O)C1C(C(=O)O)C2(Cl)C(Cl)=C(Cl)C1(Cl)C2(Cl)Cl (configuration not stated)	2.4	400.4*	x	9.0	-3.6	0.7
Cc1ccc(O)c(C)c1	-5.5	388.9*	x	3.2	-0.2	1.2
CC(=O)N1CC(=O)Nc2ccc(Cl)cc2C1c1ccccc1 (configuration not stated)	-2.9	+	-6.7	10.3	-4.9	1.0
Cc1ccc(-n2c(=S)[nH]c3ccc(C)cc3c2=O)cc1	9.1	x	x	x	-0.1	x
COC1/C=C/C=C(\C)Cc2cc(O)c(Cl)c(c2)N(C)C(=O)CC(OC(=O)C(C)C)C2(C)OC2C(C)C2CC1(O)NC(=O)O2 (configuration not stated)	2.4	x	x	-1.5	-6.8	x
C[C@]12CCC(=O)C=C1C=CC1C2CC[C@]2(C)C(=O)CCC12 (some centres not stated)	0.9	-12.6	x	2.1	-2.6	x
O=C1C2CCN(CC2)C1Cc1ccccc1O (configuration not stated)	x	-0.7	1.8	-0.5	x	x
CN(C)c1ccccc1	-6.4	x	x	x	-3.4	x
COC(=O)C1=C(c2ccc(OCc3ccccc3)cc2)C[C@@H]2CC[C@H]1N2C(=O)NCc1ccc2c(c1)OCO2	0.1	x	x	x	33.4	x
CC1CN=C(NCc2ccccc2)S1 (configuration not stated)	0.7	679.5*	-15.0	-15.2	-20.4	0.1
C[C@@H]1CN([C@@H](C)CO)C(=O)CCCn2nncc2CO[C@H]1CN(C)C(=O)Oc1cccc2ccccc12	4.8	x	x	x	-9.6	x
COC(=O)C1=C(c2ccc(F)cc2OCc2ccccc2)C[C@@H]2CC[C@H]1N2C(=O)N1CCOCC1	-6.4	9.8	x	-9.1	-1.0	x
CC(C)(C)c1ccc(CSc2cnn(C(C)(C)C)c(=O)c2Cl)cc1	-6.3	-5.6	84.3*	-4.9	-66.0	x
Cc1cc(C)n(CCOC(=O)C2C(C=C(Cl)Cl)C2(C)C)n1 (configuration not stated)	-4.4	905.5*	-0.2	3.5	8.4	0.4
CC1CN=C(NCc2ccccc2Cl)S1 (configuration not stated)	-10.2	-3.0	-14.6	-4.4	-18.7	x
CCOP(=O)(OCC)C(NC(=O)c1ccccc1C)C(Cl)(Cl)Cl (configuration not stated)	1.5	-17.5	0.2	2.9	-14.2	x
CCOP(=O)(OCC)C(NC(=O)c1cccc(C)c1)C(Cl)(Cl)Cl (configuration not stated)	-3.1	971.2*	-7.7	-9.8	-3.1	-0.3
O=c1[nH]c(O)c(N=Nc2cc([N+](=O)[O-])ccc2O)c(=O)[nH]1	4.4	648.6*	32.9	-4.7	2.8	0.2
O=[N+]([O-])c1cnc[nH]1	3.7	62.3	-7.9	1.1	-0.5	x
